Results as given in PubChem BioAssay.
Further: test concentration not given here.

Assay: JC-1 mitochondrial signal, unstimulated myeloma cells – cell-based, JC-1 fluorescence, RPMI8226, 24 h, 100 nL compound, profiling panel (AID 1169)
Details: JC-1 mitochondrial potential fluorescence, higher = more signal
`COC(=O)[C@@]1(CCC(=O)OC(C)(C)C)N=C(c2ccc(OCCCO)cc2)O[C@H]1c1ccccc1N=[N+]=[N-]` showed a z-score of -1.
`CCOC(=O)C[C@H]1[C@H](OC(=O)c2cc3ccccc3oc2=O)[C@@H](NC(=O)c2ccccc2)c2cc(OCCCO)ccc2N1C(=O)c1ccc2ccccc2n1` gave a z-score of -0.311.
`C=CCNC(=O)[C@@H]1[C@H]2C(=O)O[C@H](c3ccccc3)[C@H](c3ccccc3)N2[C@H](c2ccc(O)cc2)[C@@]12C(=O)N(C(=O)OCCOC)c1ccc(C#CCNC(N)=O)cc12` showed a z-score of 0.383.
`C=CCNC(=O)[C@H]1[C@@H]2C(=O)O[C@@H](c3ccccc3)[C@@H](c3ccccc3)N2[C@@H](c2ccccc2OCCO)[C@]12C(=O)Nc1ccc(C#CCC(C(=O)OC)C(=O)OC)cc12` showed a z-score of -1.32.
With `CCOC(=O)C1=CC[C@@H](c2ccccc2)N(S(=O)(=O)c2ccc(C)cc2)[C@H]1c1ccccc1C` the z-score was -0.275.
For `O=C1O[C@H](c2ccccc2)[C@H](c2ccccc2)N2[C@H]1[C@@H](C(=O)N1CCCCCCC1)[C@]1(C(=O)Nc3ccc(C#CCCO)cc31)[C@H]2c1ccccc1OCCO`, the z-score was -1.3.
`C=C(C(=O)CC[C@@H](OC(=O)c1cccnc1)c1ccccc1OCCO)C(C)C` showed a z-score of -0.356.
For `O=C1C2C=CC(C(O)Cc3ccccc3)N(n3cnnc3)C2C(=O)N1Cc1ccccc1` (centres undefined), the z-score was 0.395.
`O=C1[C@@]23C=C(Br)[C@H](C[C@@H]2CCOC3)[C@@]12CO2` showed a z-score of -0.849.
For `COC(=O)[C@@]1(Cc2ccc(OC)cc2)[C@H]2c3cc(C(=O)N(C)C)n(C)c3C[C@H]2CN1C(=O)c1ccccc1`, the z-score was -0.701.
Work on `COCCOC(=O)N1C(=O)[C@@]2(c3cc(C#CCNC(N)=O)ccc31)[C@H](C(=O)N1CCN(c3ncccn3)CC1)[C@H]1C(=O)O[C@H](c3ccccc3)[C@H](c3ccccc3)N1[C@@H]2c1ccc(OCCO)cc1` yielded a z-score of -0.863.
`COCCCNC(=O)[C@@H]1c2ccccc2C(=O)N(Cc2ccccc2Cl)[C@H]1c1ccc(CO)cc1` showed a z-score of -0.21.
In the case of `C=CC[C@]1(C(=O)NCCCOC)N=C(c2ccc(OCCCO)cc2)O[C@H]1c1ccccc1CN=[N+]=[N-]`, the z-score is reported as -1.25.

Assay: JC-1 mitochondrial signal, unstimulated MM1S myeloma – cell-based, JC-1 fluorescence, 24 h, 100 nL compound, profiling panel (AID 1170)
Details: MM1S mitochondrial potential, higher = more signal
`COc1ccc(C#Cc2ccc3c(c2)[C@]2(C(=O)N3)[C@H](c3ccccc3OCCO)N3[C@H](c4ccccc4)[C@H](c4ccccc4)OC(=O)[C@H]3[C@@H]2C(=O)Nc2nc3ccccc3s2)cc1` showed a z-score of -1.28.
Compound `COCCCNC(=O)[C@@]1(C)c2ccccc2C(=O)N(C(C)C)[C@H]1c1ccc(CO)cc1` has a z-score of -0.441.
Compound `COc1cc2c(cc1OC)CN(C(=O)[C@@H]1[C@H]3C(=O)O[C@H](c4ccccc4)[C@H](c4ccccc4)N3[C@H](c3ccc(O)cc3)[C@@]13C(=O)Nc1ccccc13)CC2` has a z-score of -0.404.
`COc1cccc(-c2cccc(=O)o2)c1` showed a z-score of 0.0881.
For `COCCOC(=O)N1C(=O)[C@@]2(c3ccccc31)[C@H](c1ccc(O)cc1)N1[C@H](c3ccccc3)[C@H](c3ccccc3)OC(=O)[C@H]1[C@@H]2C(=O)Nc1nc2ccccc2s1`, the z-score was -1.21.
With `O=C1O[C@@H](c2ccccc2)[C@@H](c2ccccc2)N2[C@@H](c3ccccc3OCCO)[C@]3(C(=O)Nc4ccccc43)[C@@H](C(=O)Nc3nc4ccccc4s3)[C@H]12` the z-score was -1.54.
`CCCC[C@H]1OB(O)C[C@H]2C1=C(COC)Cn1c(=O)n(-c3ccccc3)c(=O)n12` showed a z-score of -0.73.
In the case of `C=C(COC)C(=O)CC[C@@H](OC(C)=O)c1ccc(CO)o1`, the z-score is reported as -0.066.
In the case of `O=C1C[C@@](C(=O)NCC(F)(F)F)(c2ccc([N+](=O)[O-])cc2)[C@@H](c2ccc(CO)cc2I)N1C1CCCCC1`, the z-score is reported as -1.02.
For `COCCOC(=O)N1C(=O)[C@@]2(c3cc(C#CCC(C(=O)OC)C(=O)OC)ccc31)[C@H](C(=O)Nc1nc3ccccc3s1)[C@H]1C(=O)O[C@H](c3ccccc3)[C@H](c3ccccc3)N1[C@@H]2c1ccccc1OCCO`, the z-score was -1.19.
Compound `CN1C(=O)C2C=CC(C(O)C3CC=CCC3)N(N(c3ccccc3)c3ccccc3)C2C1=O` (centres undefined) has a z-score of -0.711.
`N#Cc1ccc(NN2C(C(O)C(c3ccccc3)c3ccccc3)C=CC3C(=O)N(c4ccccc4)C(=O)C32)cc1` (centres undefined) gave a z-score of -0.379.
Compound `O=C1N[C@@H](Cc2ccccc2)C(=O)N2[C@@H]1C[C@@H](C(=O)O)[C@H]2c1cccc(OCCO)c1` has a z-score of -1.19.
In the case of `COC(=O)[C@@]1(Cc2ccc(F)cc2)[C@H]2c3cc(C(=O)N(C)C)n(Cc4cc(F)c(F)c(F)c4)c3C[C@H]2CN1C(=O)c1ccccc1`, the z-score is reported as -1.75.
In the case of `COc1ccc([Si](C)(C)[C@H]2[C@H](CC(=O)N3Cc4ccccc4C[C@H]3CO)O[C@@]3(C(=O)N(Cc4cccc(N5CCC5=O)c4)c4ccccc43)[C@@H]2C)cc1`, the z-score is reported as -1.23.
Work on `CC1CC/C=C\[C@H]2OC34C=CCN(C(C)(C)C)C(=O)[C@H]3N(CCO)C(=O)[C@@H]4C2C(=O)O1` (some centres undefined) yielded a z-score of 0.927.
`CC(C)=CCN[C@H](CO)c1ccccc1` showed a z-score of 0.559.
In the case of `CC(C)C[C@@H]1NC(=O)[C@@H]2C[C@H](C(=O)NCc3ccc(F)cc3)[C@H](c3cccc(OCCO)c3)N2C1=O`, the z-score is reported as -0.657.
`COC(=O)[C@@]1(Cc2ccc(F)cc2)[C@H]2c3cc(C(=O)N4CCCC4)n(Cc4ccc(S(C)(=O)=O)cc4)c3C[C@H]2CN1C(=O)c1ccccc1` showed a z-score of -0.583.
Compound `Cc1ccc(S[C@]2(C(=O)NCCCN(C)C)CC(=O)N(Cc3cc(C(F)(F)F)cc(C(F)(F)F)c3)[C@@H]2c2ccc(CO)cc2I)cc1` has a z-score of -2.03.
Compound `O=C1C[C@@](C(=O)NCCN2CCOCC2)(c2ccc([N+](=O)[O-])cc2)[C@@H](c2ccc(CO)cc2I)N1CC12CC3CC(CC(C3)C1)C2` has a z-score of -2.17.
`CCCC=C(CCC)[C@@H](NC(=O)c1cccs1)c1ccc(C(F)(F)F)cc1` gave a z-score of -1.71.
With `CCOC(=O)C[C@H]1[C@H](OC(=O)c2ccc(C(=O)c3ccccc3)cc2)[C@@H](NC(=O)c2ccccc2)c2cc(OCCCO)ccc2N1C(=O)c1ccc2ccccc2n1` the z-score was -0.386.
Compound `COC(=O)[C@@]1(CCC(=O)OC(C)(C)C)N=C(c2ccc(OCCCO)cc2)O[C@H]1c1ccccc1N=[N+]=[N-]` has a z-score of -2.34.
`CCOC(=O)C[C@H]1[C@H](OC(=O)c2cc3ccccc3oc2=O)[C@@H](NC(=O)c2ccccc2)c2cc(OCCCO)ccc2N1C(=O)c1ccc2ccccc2n1` gave a z-score of -0.0496.
For `C=CCNC(=O)[C@@H]1[C@H]2C(=O)O[C@H](c3ccccc3)[C@H](c3ccccc3)N2[C@H](c2ccc(O)cc2)[C@@]12C(=O)N(C(=O)OCCOC)c1ccc(C#CCNC(N)=O)cc12`, the z-score was 0.751.
Work on `C=CCNC(=O)[C@H]1[C@@H]2C(=O)O[C@@H](c3ccccc3)[C@@H](c3ccccc3)N2[C@@H](c2ccccc2OCCO)[C@]12C(=O)Nc1ccc(C#CCC(C(=O)OC)C(=O)OC)cc12` yielded a z-score of -2.23.
`CCOC(=O)C1=CC[C@@H](c2ccccc2)N(S(=O)(=O)c2ccc(C)cc2)[C@H]1c1ccccc1C` showed a z-score of -0.271.
Compound `O=C1O[C@H](c2ccccc2)[C@H](c2ccccc2)N2[C@H]1[C@@H](C(=O)N1CCCCCCC1)[C@]1(C(=O)Nc3ccc(C#CCCO)cc31)[C@H]2c1ccccc1OCCO` has a z-score of -1.11.
With `C=C(C(=O)CC[C@@H](OC(=O)c1cccnc1)c1ccccc1OCCO)C(C)C` the z-score was -1.07.
Compound `O=C1C2C=CC(C(O)Cc3ccccc3)N(n3cnnc3)C2C(=O)N1Cc1ccccc1` (centres undefined) has a z-score of 1.24.
With `O=C1[C@@]23C=C(Br)[C@H](C[C@@H]2CCOC3)[C@@]12CO2` the z-score was -0.688.
`COC(=O)[C@@]1(Cc2ccc(OC)cc2)[C@H]2c3cc(C(=O)N(C)C)n(C)c3C[C@H]2CN1C(=O)c1ccccc1` showed a z-score of -1.17.
With `COCCOC(=O)N1C(=O)[C@@]2(c3cc(C#CCNC(N)=O)ccc31)[C@H](C(=O)N1CCN(c3ncccn3)CC1)[C@H]1C(=O)O[C@H](c3ccccc3)[C@H](c3ccccc3)N1[C@@H]2c1ccc(OCCO)cc1` the z-score was -1.51.
Compound `COCCCNC(=O)[C@@H]1c2ccccc2C(=O)N(Cc2ccccc2Cl)[C@H]1c1ccc(CO)cc1` has a z-score of 0.418.
`C=CC[C@]1(C(=O)NCCCOC)N=C(c2ccc(OCCCO)cc2)O[C@H]1c1ccccc1CN=[N+]=[N-]` showed a z-score of -0.142.
